This is a sample that favours compounds with a hit; in the whole collection about 3.6% have one here.
Bead autofluor – compound fluorescence in toxin protease inhibitor counterscreen | 3.1% of 360,000 active | compound autofluorescence counterscreen, microsphere flow cytometry; active compounds read high | AID 624483 | fluorescence intensity (test concentration not listed); in the data active = fluorescence intensity above about 16000; inconclusive = no clear call, values can overlap the other calls
BoNT F protease – blocks Botulinum neurotoxin F light chain protease. 0.22% of 360,000 active. inhibition, % at 10 µM. Multiplex microsphere protease cleavage assay, flow cytometry; in the data active = inhibition above about 35%, passing the limit was not always enough; inconclusive = no clear call, values can overlap the other calls; note: plate controls were buffer without enzyme for full effect and enzyme alone for no effect
BoNT A protease – blocks Botulinum neurotoxin A light chain protease; multiplex microsphere protease substrate cleavage, flow cytometry; inhibition, % at 10 µM; 0.17% of 360,000 active; AID 588499; note: plate controls were buffer without enzyme for full effect and enzyme alone for no effect
Anthrax LF prot – blocks Bacillus anthracis lethal factor protease; P15917; multiplex microsphere protease cleavage assay, LF; inhibition, % at 10 µM; 0.12% of 360,000 active; AID 588501; note: plate controls were buffer without enzyme for full effect and enzyme alone for no effect
Target sequence (P15917 whole entry, looked up): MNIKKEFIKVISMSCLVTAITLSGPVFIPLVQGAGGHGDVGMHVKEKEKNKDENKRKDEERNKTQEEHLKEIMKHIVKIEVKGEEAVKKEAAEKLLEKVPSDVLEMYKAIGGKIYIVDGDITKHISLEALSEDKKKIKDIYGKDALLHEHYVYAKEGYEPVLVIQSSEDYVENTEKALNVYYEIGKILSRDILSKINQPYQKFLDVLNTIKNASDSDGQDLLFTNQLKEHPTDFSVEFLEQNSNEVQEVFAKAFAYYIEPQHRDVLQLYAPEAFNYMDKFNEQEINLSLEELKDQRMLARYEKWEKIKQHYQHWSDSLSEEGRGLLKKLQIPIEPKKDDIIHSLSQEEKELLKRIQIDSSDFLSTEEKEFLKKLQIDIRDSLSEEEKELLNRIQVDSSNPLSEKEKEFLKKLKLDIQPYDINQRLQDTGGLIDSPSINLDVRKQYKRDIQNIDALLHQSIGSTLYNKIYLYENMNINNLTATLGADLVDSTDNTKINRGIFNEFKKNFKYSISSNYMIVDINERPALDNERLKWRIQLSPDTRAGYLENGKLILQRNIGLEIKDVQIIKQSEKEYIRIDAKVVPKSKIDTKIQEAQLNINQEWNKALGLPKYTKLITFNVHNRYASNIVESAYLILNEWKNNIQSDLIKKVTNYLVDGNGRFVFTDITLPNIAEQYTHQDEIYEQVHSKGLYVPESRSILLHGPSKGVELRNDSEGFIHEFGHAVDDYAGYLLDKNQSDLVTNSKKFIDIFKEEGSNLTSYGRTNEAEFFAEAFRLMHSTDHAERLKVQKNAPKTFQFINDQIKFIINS
MazEF act – MazEF (E. coli) toxin RNase activation; activation, % at 20 µM; FAM/BHQ RNA-DNA oligo cleavage fluorescence, 5 h; P0AE70; 0.32% of 350,000 active; AID 504720; in the data active = activation above about 50%
Numbers without * were called inactive; ? = inconclusive; nt = not tested or not shown. Cut-off read from the data, not from the text of the source, unless noted: active = inhibition above about 30%; inconclusive = no clear call, values can overlap the other calls; inactive = below that.

SMILES	Bead autofluor	BoNT F protease	BoNT A protease	Anthrax LF prot	MazEF act
CN1C=CC2=C(C#N)C(N)C(C#N)(C#N)[C@H](c3ccccc3)[C@H]2C1 (some centres undefined)	16327*	0	0	0	12
O=C(O)[C@H]1CCCC[C@H]1C(=O)NCCNC(=O)[C@@H]1CCCC[C@@H]1C(=O)O	23932*	-5	?	-2	-11
CC(c1ccccn1)N(C)C(=O)c1ccc2nc(Cc3ccccc3F)oc2c1 (centres undefined)	5085	3	0	-2	1
Cc1cc(Nc2ccccc2)nc(-c2ccccc2O)n1	4866	-11	-1	2	3
COc1ccc(CCNC(=S)NC(=O)c2ccccc2)cc1OC	23568*	0	-1	0	-3
Cc1cccc(NC(=S)NC(=O)c2oc3ccccc3c2C)n1	5268	-2	0	-2	2
COc1cc(OC)nc(NC2OC(=O)c3ccccc32)n1 (centres undefined)	16622*	-5	-2	-5	-2
Cc1ccc(-n2[nH]c(C)c(C=Nc3ccc4[nH]c(=O)[nH]c4c3)c2=O)cc1	2153	-6	1	-2	7
COc1ccc(NC(=O)N2c3ccccc3CC2C)cc1OC (centres undefined)	9172	-1	1	-10	-6
COc1ccccc1Oc1ccc(S(=O)(=O)N2CCCC2)cc1	23093*	3	1	-3	-4
CCC(=NCc1ccccc1)c1c(C(F)(F)F)[nH]n(-c2nc3ccccc3s2)c1=O	16663*	-2	-2	-4	6
COc1ccccc1Oc1ccccc1C(=O)O	16152*	0	1	1	0
COc1cc(C2NC(=O)NC(C)=C2C(=O)OC(C)(C)C)ccc1OCC(N)=O (centres undefined)	21970*	-8	?	2	-2
CC(CCc1ccccc1)C(=O)NO (centres undefined)	23384*	2	0	1	-2
O=Cc1c(NCCN2CCCC2)c2ccccc2[nH]c1=O	4494	-23	-3	2	-6
CCOC(=O)c1c(-c2ccc(C)o2)csc1NC(=S)NC(=O)c1ccccc1Br	16268*	-4	0	-8	4
CCn1c(/C=C/c2ccccc2)nc2ccccc21	10220	9	1	-3	-1
O=C1OC(Nc2ncccn2)c2ccccc21 (centres undefined)	9583	5	1	-4	5
COc1ccc(N(CC(=O)NCc2cccs2)S(=O)(=O)c2ccc(C(C)=O)cc2)cc1	3069	1	0	0	1
O=c1[nH]c2cc3c(cc2cc1CN(Cc1cccs1)Cc1nnnn1Cc1ccco1)OCCO3	3579	-1	0	-5	1
Cc1ccc(S(=O)(=O)N(CC(=O)N/N=C/c2cccc(C)c2)c2cccc3cccnc23)cc1	4609	?	1	-4	6
O=S(=O)(Cc1ccccc1)N1CCc2ccccc2C1	26161*	-5	?	-2	1
O=C(O)Cn1nnc(-c2cccs2)n1	3203	3	0	-6	7
COc1ccccc1N(CN1CCCC1=O)C(=O)COc1ccccc1	16310*	-3	0	0	-8
CSc1cccc(NC(=O)C2CCCN(S(=O)(=O)c3ccc(F)cc3)C2)c1 (centres undefined)	4597	-11	0	-2	10
SMILES	Bead autofluor	BoNT F protease	BoNT A protease	Anthrax LF prot	MazEF act
CCOC(=O)c1[nH]c(C)c(C(=O)N2CCN(c3ccccc3)CC2)c1C	8318	1	0	-1	-7
COC(=O)c1ccc(OC(=O)C2CC(=O)N(c3cccc(C)c3)C2)cc1 (centres undefined)	16757*	-3	?	-3	2
O=C(Nc1ccc(F)cc1F)N1CCCCC1c1cccnc1 (centres undefined)	22683*	-1	?	0	-1
O=[N+]([O-])c1cccc(S(=O)(=O)NCCc2ccccc2)c1	4100	14	-3	-5	-3
COc1cccc(Nc2nc(C(N)c3ccccc3)cs2)n1 (centres undefined)	3768	-15	0	-7	nt
COc1cc2c(cc1OC)C(c1cc3cc(OC)c(OC)cc3[nH]c1=O)N(C(=O)C1CC1)CC2 (centres undefined)	20442*	0	1	-3	3
COC(=O)c1ccc(OCC(=O)c2ccc(O)cc2O)cc1	24431*	-5	-3	-1	-2

Assay outcomes deposited in PubChem BioAssay by several laboratories.
